Screening results from PubChem.
RE007 growth inh: less growth of the S. pombe RE007 Vpr strain | S. pombe RE007 Vpr strain, BacTiter-Glo ATP luminescence, 24 h | Potency, µM (titrated, usually from 92.2 µM), for inactives: at the top dose activity change, negative = less growth, usual class: inhibitors | AID 651644 | hit rate 0.21% among 360,000; active = well fitted falling curve with a large enough effect; inconclusive = small, poorly fitted or top-dose-only effect; inactive = no such curve, though single readings can be large or run the other way; note: potency is the fitted concentration of half-maximal effect; % is set by controls: 0 for no effect and ±100 for the full control effect; nearly all actives have a fitted effect of over 50% in size
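Fission yeast RE007 carrying one integrated HIV-1 vpr copy, seeded at OD 0.01 in PMG+AL medium with 23 nL pinned compound. Grown 24 h at 30 degrees; viability read by BacTiter-Glo luminescence after 5 min.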
TbPYK inhibitor: T. brucei pyruvate kinase inhibition; Q57TT1; TbPYK enzyme, Kinase-Glo Plus ATP luminescence, 45 min; Potency, µM (top dose mostly 76.8 µM), for the others: at the highest dose activity, negative = inhibition, actives largely listed as inhibitors; hit rate 0.12% among 410,000; AID 624173; note: potency is the fitted concentration of half-maximal effect; % is set by controls: 0 for no effect and ±100 for the full control effect; nearly all actives have a fitted effect of over 50% in size
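Luminescent Kinase-Glo Plus end-point after 45 min room-temperature reaction of T. brucei pyruvate kinase started with 130 uM ADP (final). Buffer TEA 50 mM pH 7.2 with KCl, MgCl2, BSA, Tween-20; titration-based qHTS with fitted concentration-effect curves.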
Shiga toxin inh: inhibitors of Shiga toxin in Vero cells | Vero cells, Shiga toxin protein synthesis inhibition reporter | inhibition, % at 38.7 µM | hit rate 9.2% among 290,000; in the data active = inhibition mostly above about 28%, no sharp cut-off; inactive = mostly below about 43%; note: 0% is about no effect
FBPA Giardia inh: Giardia lamblia aldolase inhibition. purified Giardia FBPA. A8B2U2. AID 2451. Potency, µM (highest dose often 59.6 µM), inactives show at the highest dose activity, negative = inhibition, most hits filed as inhibitors. hit rate 0.71% among 290,000; note: potency is the fitted concentration of half-maximal effect; % is set by controls: 0 for no effect and ±100 for the full control effect; nearly all actives have a fitted effect of over 55% in size
Target sequence (A8B2U2 whole entry, looked up): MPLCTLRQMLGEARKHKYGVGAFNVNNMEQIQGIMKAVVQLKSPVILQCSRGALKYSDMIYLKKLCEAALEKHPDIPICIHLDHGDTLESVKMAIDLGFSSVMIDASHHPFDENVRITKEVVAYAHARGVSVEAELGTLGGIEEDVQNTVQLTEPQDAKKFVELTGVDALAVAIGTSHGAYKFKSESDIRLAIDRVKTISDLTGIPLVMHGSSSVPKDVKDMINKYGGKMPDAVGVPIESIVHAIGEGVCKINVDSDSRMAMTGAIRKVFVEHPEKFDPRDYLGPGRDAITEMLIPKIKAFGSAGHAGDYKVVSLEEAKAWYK
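40 nM FBPA preincubated 10 min at RT with compound (up to 57.5 uM final), then substrate plus GAPDH/TPI/NAD/arsenate coupling and diaphorase/resazurin added. Fluorescence read after 20 min at RT, 525/598 nm.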
CHX counter: affects cycloheximide protein synthesis inhibition readout, counter-screen; cell reporter, cycloheximide protein synthesis inhibition counterscreen; max response, %; hit rate 12% among 300,000; AID 2314; in the data active = max response mostly above about 13%, no sharp cut-off; inactive = mostly below about 14%; note: read at 38.3 µM for the half of the compounds with a filed dose; 0% is about no effect
LmPK inh: blocks Leishmania mexicana pyruvate kinase activity. purified LmPK, Kinase-Glo ATP luminescence, 1 h. AID 1721. Potency, µM (doses to about 57.5 µM), inactives show at the top dose activity change, negative = inhibition, usual class: inhibitors. hit rate 0.37% among 290,000. Q27686; note: potency is the fitted concentration of half-maximal effect; % is set by controls: 0 for no effect and ±100 for the full control effect
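Purified LmPK (0.1 nM) with 0.5 mM PEP and 0.1 mM ADP in imidazole buffer pH 7.2 with MgCl2/KCl, 1 h at room temperature. ATP formed was read by luciferase luminescence and normalized to no-enzyme and uninhibited controls.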
Starred values were filed as active, the others as inactive; ? = inconclusive; · = no result given; [ ] = remark or other dose. The sample as a whole holds a higher share of hits than the screen did. Unless noted, calls come from the whole dose curve; as a rule, active = well fitted curve in the direction sought with a large enough effect; inconclusive = small, poorly fitted or top-dose-only effect, or another doubt; inactive = no such curve, though single readings can be large; an effect the other way counts as inactive or inconclusive.

SMILES | RE007 growth inh | TbPYK inhibitor | Shiga toxin inh | FBPA Giardia inh | CHX counter | LmPK inh
O=C(CCCC(=O)N1CCN(c2ccccc2F)CC1)c1ccccc1 | 17% | 0% | 59* | -10% | 36* | -3%
COc1ccc2c(c1OC)C(=O)OC2Nc1nc(-c2cccc([N+](=O)[O-])c2)cs1 (stereo unspecified) | -10% | -3% | 43* | 8% | 57* | 11%
Cc1nnsc1C(=O)Nc1ccc(Cl)cc1Cl | -10% | 9% | -12 | 6% | -1 | -5%
Cc1cccc(N2C(=O)CSC23C(=O)N(C)c2ccccc23)c1 (stereo unspecified) | · | -1% | · | · | · | ·
CCN(Cc1ccc(OC)c(F)c1)C(C)C(=O)Nc1ccc(S(=O)(=O)N2CCCC2)cc1 (stereo unspecified) | -8% | 2% | · | · | · | ·
Cc1nc2ccccn2c1C(=O)CSc1ccccc1 | -12% | -1% | 38* | 2% | 31* | 7%
CC(=O)Nc1ccc(C(=O)NCCc2ccccc2)cc1 | -4% | -5% | 62* | 5% | 60* | -1%
COCCCNC(=O)COc1ccc(Br)cc1Cl | 3% | 6% | 88* | 5% | 38* | -1%
c1ccc2c(c1)CCCN2c1nc2ccccc2n2cnnc12 | 16% | -1% | 107* | -14% | 30* | 13%
Cc1c(C)c2c(c(C)c1OC(=O)CCC(=O)OCCO)CC[C@](C)(CCC[C@H](C)CCC[C@H](C)CCCC(C)C)O2 | · | 4% | · | · | · | ·
CC(C)CC(=O)NC(=S)Nc1ccc(Cl)cn1 | -17% | 8% | 119* | -1% | 34* | -1%
CC(=O)Nc1ccc(N=Cc2nc(-c3ccc(C)cc3)oc2O)cc1 | 2% | 5% | 18 | -4% | 3 | -5%
N#C/C(=C\c1ccc(F)cc1)C(=O)Nc1ccccn1 | 1% | 9% | -7 | -13% | -2 | 0%
O=C(NCc1cccc(F)c1)c1ccc(CN2CC(=O)N3CCCCC3C2=O)cc1 (stereo unspecified) | · | -9% | · | · | · | ·
COc1cc(CO)ccc1OCc1ccc(Cl)nc1 | 0% | 2% | 149* | -5% | 51* | -6%
O=[N+]([O-])c1cc2c(cc1C=Nc1ccccc1)OCO2 | -15% | 0% | -6 | · | -3 | -1%
CC(C)c1ccc(NS(=O)(=O)c2ccc3[nH]c(=O)ccc3c2)cc1 | · | 2% | · | · | · | ·
CC(Oc1ccccc1)C(=O)Nc1nc(-c2ccccn2)cs1 (stereo unspecified) | ? | -12% | · | · | · | ·
Cc1ccc(NC(=O)CSC2=Nc3ccccc3C3=NC(Cc4ccccc4)C(=O)N23)cc1C (stereo unspecified) | · | 1% | · | · | · | ·
Cc1ccc(S(=O)(=O)Nc2nc3ccccc3nc2NCc2ccco2)cc1 | -2% | -5% | 74* | -16% | 59* | 3%
Oc1ccc(N=Nc2ccccc2)cc1 | · | 4% | 73* | 1% | 36* | 0%
Cc1ccccc1NC(=O)COc1ccc(Br)cc1C | -7% | 0% | 54* | 0% | 41* | 3%
CSc1ccc(-c2nc(CSCC(=O)N3CCOCC3)c(C)o2)cc1 | -3% | -13% | 108* | -9% | 27* | -5%
CC(=O)N1CCC(N(C(=O)Nc2ccc(C)c(C)c2)C2CCCC2)CC1 | -18% | 2% | 1 | -1% | 14* | 3%
CN1CCN(c2ccc(Cl)cc2N)CC1 | 0% | -2% | 13 | 0% | 11* | -4%
SMILES | RE007 growth inh | TbPYK inhibitor | Shiga toxin inh | FBPA Giardia inh | CHX counter | LmPK inh
CCN(CC)c1ccc(CNc2ccc(Br)cn2)cc1 | 16% | -3% | 88* | -3% | 33* | -1%
O=C(/C=C/c1ccccc1[N+](=O)[O-])N1CCCCC1 | -5% | -14% | 66* | -11% | 20 | 2%[11.5 µM]
Nc1nc(CCl)nc(Nc2ccc3ccccc3c2)n1 | 13% | 10% | 90* | -24% | 74* | -5%
COCc1c(C(=O)Nc2ccc(Cl)cc2F)oc2ccccc12 | 3% | 1% | 185* | -2% | 29* | 1%[11.5 µM]
O=C(Nc1nc2ccc(S(=O)(=O)N3CCCC3)cc2s1)c1ccccn1 | 8% | ? | 60* | ? | 38* | ?
Cc1cccc(/C=N/N2CCN(c3ccccc3)CC2)c1 | 3% | 3% | 73* | 1% | 42* | -19%
O=C(Nc1ccc(Cl)cc1)N1N=CCC1c1ccccc1 (stereo unspecified) | 3% | 8% | 23 | -9% | 20* | 2%
CC(C)c1nn2c(=O)cc(COC(=O)c3cccc(NC(=O)c4ccccc4F)c3)nc2s1 | · | -3% | · | · | · | ·
COc1cccc(CSc2nnc(-c3ccco3)n2C)c1 | -1% | 3% | 41 | 13% | 40* | 3%
Brc1ccc(Cn2c(-c3ccc(Br)o3)nc3ccccc32)o1 | 9% | -1% | 22 | -28% | 18* | -5%
O=C(CNc1ccc(F)cc1)N/N=C1\CCc2ccccc21 | -8% | 4% | 51 | -6% | 13 | 5%
Cc1cccc(-n2ncc3c2CCCC3NC(=O)CC(F)(F)F)c1C (stereo unspecified) | 17% | 0% | -7 | -4% | -3 | 1%
O=C(CN1CCCN(Cc2ccccc2Cl)S1(=O)=O)NCc1ccccc1 | · | 3%[15.4 µM] | · | · | · | ·
Sc1oc(-c2ccccc2)cc1C=Nc1ccccc1 | -14% | -10% | 86 | 10% | 30* | -11%
COc1ccc(OC)c(NC(=O)Cn2ncc3c2-c2ccccc2OC3)c1 | · | 0% | · | · | · | ·
COC(=O)Nc1nnc(/C=C/c2ccccc2)s1 | -10% | -4% | 49* | 2% | 12 | -4%
COc1ccc(OC)c(C2C(C(=O)c3cccs3)=C(O)C(=O)N2c2cc(C)on2)c1 (stereo unspecified) | 0% | 3% | 90* | ? | 35* | 2%
Cn1c(=O)c2c(nc(NCCCN3CCOCC3)n2Cc2ccc(Cl)cc2)n(C)c1=O | 0% | -5% | -14 | 10% | 10 | 4%
CC1SCC(=NOCc2c(Cl)cccc2Cl)CS1 (stereo unspecified) | 0% | -5% | 62* | 2% | 12 | -3%
COc1ccc(NC(=O)C2CCCN(S(C)(=O)=O)C2)cc1Cl (stereo unspecified) | 9% | 0% | 9 | 6% | 0 | -6%
CCc1ccc(O)c(N=Cc2ccccc2O)c1 | -16% | -8% | 71* | -18% | 15* | -5%
CCc1ccc(CNC(=O)C2CCCN(c3nn4cc(-c5ccc(F)cc5)nc4s3)C2)cc1 (stereo unspecified) | · | -1%[15.4 µM] | · | · | · | ·
O=C(Nc1nc2ccccc2s1)c1cccn(Cc2ccccc2)c1=O | · | -2% | · | · | · | ·
